Inconclusive results are not listed. Activity calls are given as the source filed them. Unless noted, calls come from the whole dose curve; as a rule, active = well fitted curve in the direction sought with a large enough effect; inconclusive = small, poorly fitted or top-dose-only effect, or another doubt; inactive = no such curve, though single readings can be large; an effect the other way counts as inactive or inconclusive. A value given as a limit tells only on which side of the number the result lay.

Here are results for two compounds from PubChem BioAssay (NCATS).

In test [1] the target is Lysosomal acid glucosylceramidase (Homo sapiens) (UniProt P04062). Description: Glucocerebrosidase-p2 (AID 348; in the data active = potency below about 10 µM; note: potency is the fitted concentration of half-maximal effect). Particulars: purified GBA, blue fluorogenic substrate, 40 min. Put shortly: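 Compounds titrated from 0.6 nM upwards against 0.2 nM enzyme in pH 5.9 citric acid/KH2PO4, taurocholate, tween-20; blue fluorogenic substrate 80 uM, 40 min room temperature, stopped and read Ex 365/Em 440 for AC50.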

The nature of test [2]: AP1 Signaling Pathway (AID 357; active = well fitted curve in either direction with a large enough effect, not every such curve was filed as active;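 note: ME-180 reporter cells stimulated with EGF at its EC50 level; % is set by controls: 0 for no effect and ±100 for the full control effect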). Conditions: ME-180 AP-1-bla reporter, EGF-induced, beta-lactamase ratio, 5 h; at 7.69 µM (top of the series) unless noted. Put shortly:
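In this screen, ME-180 cells in Opti-MEM with 0.5% dialyzed FBS received EC50 EGF and compound titrations for 5 h. AP-1 reporter beta-lactamase was detected via CCF4 ratio, giving AC50 for positive and negative modulators.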

Test [3] addresses Cytochrome P450 1A2 (Homo sapiens) (UniProt P05177). The test can be described thus: p450-cyp1a2 (AID 410; calls by dose curve; note: potency is the fitted concentration of half-maximal effect). Put shortly:
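Human CYP1A2 (20nM) demethylated Luciferin-ME at its Km (100uM) in 100mM KPO4. After 10 min compound preincubation, NADPH regeneration ran the reaction 60 min at room temperature. Luciferin was read by luminescence, normalized to 57 uM furafylline.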

Test [4] is described as follows: NFAT Signaling Pathway (AID 444; active = well fitted curve in either direction with a large enough effect, not every such curve was filed as active;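 note: carbachol stimulus at about its EC50 of 1 µM final; % is set by controls: 0 for no effect and ±100 for the full control effect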). Particulars: Jurkat NFAT-bla M1, carbachol, beta-lactamase ratio, 5 h; at 7.69 µM (top of the series) unless noted. The method in brief: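 Read-out: CCF4 FRET ratio (460 nm/530 nm) after 1 h RT dye loading, used for %activity and AC50 from titration series. Cells: Jurkat NFAT-β-lactamase/M1 line, treated with compound plus 1 uM carbachol for 5 h, 37 °C.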

Test [5] addresses Glucocorticoid receptor (Homo sapiens) (UniProt P04150). The test can be described thus: GR-GFP Redistribution (AID 450;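 active = compounds whose dose series gives a full or clear partial fitted curve of increased nuclear translocation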; note: potency is the fitted concentration of half-maximal effect). Conditions: U2OS GR-GFP nuclear translocation, laser cytometry, 2 h.
The target is the same in test [6]. The test can be described thus: GR-EFC Redistribution (AID 451; calls by dose curve; note: potency is the fitted concentration of half-maximal effect). Conditions: CHO-K1 GR-EFC translocation, beta-gal luminescence, 2 h. The method in brief: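 Translocation of GR-ED fusion to nuclear EA restores b-gal, read by luminescence after 1 h room-temperature detection. Engineered CHO-K1 biosensor cells, 1,000/well, exposed 2 h at 37 C to titrations up to 46 uM final.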

Test [7] has as its target Mitogen-activated protein kinase 10 (Mus musculus) (UniProt Q61831). Description: JNK3 AlphaScreen Assay (AID 530; active = well fitted curve in either direction with a large enough effect, not every such curve was filed as active;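 note: kinase came from lysate of stimulated human HepG2 cells; signal reports phosphorylation of biotinylated GST-cJun 1-79 at Ser73 with 10 µM ATP; % is set by controls: 0 for no effect and ±100 for the full control effect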). The method in brief:
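Room-temperature AlphaScreen kinase assay; pre-activated HepG2 lysate as JNK3 source, biotin-GST-cJun(1-79) substrate, 10 uM ATP, compound 15 min preincubation.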
(In general: In Alpha technology, singlet oxygen from a donor bead excites a nearby acceptor bead.)

Test [8] has as its target 3',5'-cyclic-AMP phosphodiesterase 4B (Homo sapiens) (UniProt Q07343). Description: qHTS Assay for Inhibitors of PDE-IV (AID 607; active = well fitted activation curve with a large enough effect in the main read-out, with a control signal flat, not every such curve was filed as active; note: % of control where 0% means no effect). The method in brief:
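HEK293 ACTOne cells with CNG channel (1000/well), endogenous PDE4; membrane potential dye, compounds up to 22.9 uM final. Fluorescence Ex 535/Em 590; RO 20-1724 (100 uM final) as reference.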
On the technique in general: Quantitative high-throughput screening tests each substance at several concentrations.

In test [9] the target is Cytochrome P450 2C9 (Homo sapiens) (UniProt P11712). Description: qHTS Assay for Inhibitors and Substrates of Cytochrome P450 2C9 (AID 883). Note: potency is the fitted concentration of half-maximal effect; nearly all actives have a fitted effect of over 60% in size. Put shortly: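 Turnover of Luciferin-H (100uM, KM) by 10nM human CYP2C9 was measured over 60 min at 37C with NADPH regeneration; inhibitors and some substrates reduce luminescence. Data normalized to sulphaphenazole 57uM.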
Test [10] deals with Cytochrome P450 3A4 (Homo sapiens) (UniProt P08684). The test can be described thus: qHTS Assay for Activators of Cytochrome P450 3A4 (AID 885). Note: nearly all actives have a fitted effect of over 65% in size. Put shortly: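 Human CYP3A4 (20 nM) with Luciferin-PPXE at 25 uM (its KM) in 200 mM KPO4; 10 min compound preincubation, then NADPH regeneration and 60 min reaction at RT. Luciferin read by luminescence; normalized to 57 uM ketoconazole full inhibition.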

Test [11] is described as follows: qHTS Assay for Identification of Small Molecule Agonists for Hypoxia Response Element Signaling Pathway (AID 914; active = well fitted activation curve with a large enough effect in the signal ratio, with a control signal flat, not every such curve was filed as active; the % refers to the signal ratio; note: potency is the fitted concentration of half-maximal effect). Particulars: ME-180 HRE-bla reporter, beta-lactamase ratio, CoCl2, 17 h; activation: stronger effect = higher value. The method in brief: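 ME-180 cells carrying an HRE-driven beta-lactamase reporter were treated with compounds in a titration series plus an EC50 level of CoCl2 for 17 h at 37 degrees Celsius; CCF4 readout as the 460nm/530nm ratio gave AC50 values.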

A short description of test [12]: qHTS Assay for Lipid Storage Modulators (AID 1519; calls by dose curve). Conditions: Drosophila S3 cells, BODIPY lipid droplet/cell ratio, laser cytometry, cells loaded with oleic acid; for activity change, negative = inhibition: at 57.5 µM (top of the series). The method in brief:
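Cells seeded at 5,000 per well were treated with compounds over a concentration series and loaded with oleic acid (400 uM, as added). Lipid droplet fluorescence (488 nm excitation, 500-530 nm channel) was read by laser-scanning cytometry and normalized to 20 uM Triacsin C.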

Test [13] can be described thus: Counterscreen qHTS for small molecule stabilizers of the endoplasmic reticulum resident proteome: GLuc-NoTag assay (AID 1508627).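 Note: SH-SY5Y cells given compound then 100 nM thapsigargin to empty ER calcium; 0% = thapsigargin alone and -100% = DMSO vehicle control.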 Put shortly: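 Luminescence of Gaussia luciferase secreted into the medium (coelenterazine, 0.07x final, unlysed cells) was the read-out. Human SH-SY5Y neuroblastoma cells constitutively secreting untagged GLuc received compound for 19 h, then 100 nM thapsigargin for 4 h.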
On the technique in general: A counterscreen serves to expose hits that act by an unwanted route or on another target.

The nature of test [14]: Confirmatory qHTS for small molecule stabilizers of the endoplasmic reticulum resident proteome: Secreted ER Calcium Modulated Protein (SERCaMP) assay (AID 1508628). Note: potency is the fitted concentration of half-maximal effect; nearly all actives have a fitted effect of over 40% in size. The method in brief: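 We seeded SH-SY5Y-GLuc-SERCaMP cells, added compounds (three concentrations in the primary run, eleven up to 76.6 uM in confirmation), incubated 16 h, depleted ER calcium with thapsigargin, and read luciferase 4 h later.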

Test [15] in a line: Stat Signaling Pathway (AID 446; active = well fitted curve in either direction with a large enough effect, not every such curve was filed as active;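 note: ME-180 cervical cancer cells given 40 pM IL-6 alongside compound; SIE-controlled beta-lactamase reporter measured as 460/530 nm FRET emission ratio; % is set by controls: 0 for no effect and ±100 for the full control effect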). Particulars: ME-180 (cervical carcinoma) SIE beta-lactamase reporter, IL-6 stimulated, 5 h; at 7.69 µM (top of the series) unless noted. The method in brief:
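ME-180 cells carrying a SIE-driven beta-lactamase reporter are stimulated with 40 pM IL-6 for 5 h at 37C in the presence of compound. The 460/530 nm FRET substrate ratio is read after 2.5 h at RT. Data are normalised to 300 pM IL-6 and to 125 nM JAK inhibitor controls.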

In test [16] the target is Cytochrome P450 3A4 (Homo sapiens) (UniProt P08684). The test can be described thus: qHTS Assay for Inhibitors and Substrates of Cytochrome P450 3A4 (AID 884). Note: potency is the fitted concentration of half-maximal effect; nearly all actives have a fitted effect of over 50% in size. The method in brief: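 20 nM human CYP3A4 with 25 uM Luciferin-PPXE (at KM) in 200 mM KPO4, preincubated 10 min with compound; NADPH regeneration started a 60 min RT reaction. Luciferin detected by luminescence, normalized to 57 uM ketoconazole as full inhibition.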

The target in test [17] is Cytochrome P450 2D6 (Homo sapiens) (UniProt P10635). Description: qHTS Assay for Inhibitors and Substrates of Cytochrome P450 2D6 (AID 891). Note: potency is the fitted concentration of half-maximal effect; nearly all actives have a fitted effect of over 60% in size. The method in brief: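 Human CYP2D6 (5 nM) with 30 uM Luciferin-ME EGE (at Km) in 100 mM KPO4, compound preincubated 10 min, then NADPH regeneration system for 60 min at room temperature. Luciferin read by luminescence; normalized to 1.43 uM quinidine.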

A short description of test [18]: Confirmation and Secondary Assay for Modulators of Hemoglobin Beta Chain Splicing at IVS2 654 locus (AID 910).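 Note: HeLa cells stably carrying EGFP split by mutant beta-globin IVS2-654 intron; per-well total GFP intensity by laser scanning cytometry after 2-day treatment; % of control where 0% means no effect.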 Put shortly: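 Readout: per-well total peak green fluorescence (488 nm ex, 500–520 nm em) from objects 5–250 µm, reflecting correct splicing of an EGFP-654 reporter. Compounds were applied for 2 days at 37 °C to overnight-plated HeLa EGFP-654 cells; controls were DMSO and 500 nM IVS2-654 PNA.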

Test [19] in a line: Confirmation and Secondary Assay for Modulators of Hemoglobin Beta Chain Splicing at IVS2 705 locus (AID 930).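 Note: HeLa cells stably expressing the EGFP-705 splicing reporter; % of control where 0% means no effect.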 The method in brief: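 HeLa cells stably carrying EGFP interrupted by mutant beta-globin IVS2-705 intron (CMV-driven) were seeded at 500 cells/well, treated next day with compound for 2 days at 37C; corrected splicing restores EGFP, read as total peak GFP intensity per well.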

In test [20] the target is Ubiquitin carboxyl-terminal hydrolase 1 (Homo sapiens) (UniProt O94782). The test can be described thus: Inhibitors of USP1/UAF1: Pilot qHTS (AID 504865).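 Note: rhodamine fluorescence freed from ubiquitin-rhodamine substrate followed over time; top concentration of the series differs between compounds; % is set by controls: 0 for no effect and ±100 for the full control effect; nearly all actives have a fitted effect of over 35% in size.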 The method in brief: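 Enzyme-free wells gave the negative control, while test wells held 1nM USP1/UAF1 preincubated with compound for 15 min at room temperature. Ub-Rho at 150nM final started the reaction, and fluorescence at 480/540 nm was recorded kinetically.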

A short description of test [21]: Cell Viability qHTS for small molecule stabilizers of the endoplasmic reticulum resident proteome (AID 1508629). Conditions: cell viability counter-screen, 100 nM thapsigargin for final 4 h.
Where [22] appears, read: measured here: cell count channel max response.
[23] abbreviates: measured here: lipid channel max response.

Glucocorticoid receptor (Homo sapiens), sequence (P04150 whole entry, looked up, the tested form may be a part): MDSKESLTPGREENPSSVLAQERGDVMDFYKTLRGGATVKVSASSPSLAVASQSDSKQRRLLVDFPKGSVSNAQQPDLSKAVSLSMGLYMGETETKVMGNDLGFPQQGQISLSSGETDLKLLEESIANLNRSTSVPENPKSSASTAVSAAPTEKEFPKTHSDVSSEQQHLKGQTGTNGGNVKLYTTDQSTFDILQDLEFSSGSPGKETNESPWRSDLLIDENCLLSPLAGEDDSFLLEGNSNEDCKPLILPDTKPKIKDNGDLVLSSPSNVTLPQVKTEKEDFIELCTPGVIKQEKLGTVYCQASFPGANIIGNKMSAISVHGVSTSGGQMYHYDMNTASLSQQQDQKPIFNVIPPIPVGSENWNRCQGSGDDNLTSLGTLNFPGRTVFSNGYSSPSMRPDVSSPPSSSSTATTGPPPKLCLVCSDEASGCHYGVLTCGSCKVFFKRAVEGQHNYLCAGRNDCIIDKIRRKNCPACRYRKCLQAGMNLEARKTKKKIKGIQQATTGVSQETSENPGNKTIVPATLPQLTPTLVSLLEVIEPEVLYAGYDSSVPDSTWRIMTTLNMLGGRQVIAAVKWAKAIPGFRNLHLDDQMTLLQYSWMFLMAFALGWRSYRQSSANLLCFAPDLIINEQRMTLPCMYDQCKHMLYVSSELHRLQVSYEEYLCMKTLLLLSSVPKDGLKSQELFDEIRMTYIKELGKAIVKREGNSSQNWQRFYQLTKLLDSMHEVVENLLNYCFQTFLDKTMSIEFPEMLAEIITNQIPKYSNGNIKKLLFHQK
Cytochrome P450 3A4 (Homo sapiens), sequence (P08684 whole entry, looked up): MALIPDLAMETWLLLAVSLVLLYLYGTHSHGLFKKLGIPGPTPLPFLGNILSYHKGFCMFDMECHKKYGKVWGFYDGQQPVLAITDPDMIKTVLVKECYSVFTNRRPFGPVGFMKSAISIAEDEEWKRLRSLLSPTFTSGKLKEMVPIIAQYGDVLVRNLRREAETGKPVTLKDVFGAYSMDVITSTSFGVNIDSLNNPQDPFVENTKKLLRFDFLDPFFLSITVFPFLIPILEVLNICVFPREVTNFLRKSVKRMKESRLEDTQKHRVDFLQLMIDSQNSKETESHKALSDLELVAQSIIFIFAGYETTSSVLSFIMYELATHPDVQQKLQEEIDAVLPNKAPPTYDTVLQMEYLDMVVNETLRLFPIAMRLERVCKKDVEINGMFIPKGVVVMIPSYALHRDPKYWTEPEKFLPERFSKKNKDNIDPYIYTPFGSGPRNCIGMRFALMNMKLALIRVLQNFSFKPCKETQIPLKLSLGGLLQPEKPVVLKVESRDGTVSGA
Cytochrome P450 1A2 (Homo sapiens), sequence (P05177 whole entry, looked up): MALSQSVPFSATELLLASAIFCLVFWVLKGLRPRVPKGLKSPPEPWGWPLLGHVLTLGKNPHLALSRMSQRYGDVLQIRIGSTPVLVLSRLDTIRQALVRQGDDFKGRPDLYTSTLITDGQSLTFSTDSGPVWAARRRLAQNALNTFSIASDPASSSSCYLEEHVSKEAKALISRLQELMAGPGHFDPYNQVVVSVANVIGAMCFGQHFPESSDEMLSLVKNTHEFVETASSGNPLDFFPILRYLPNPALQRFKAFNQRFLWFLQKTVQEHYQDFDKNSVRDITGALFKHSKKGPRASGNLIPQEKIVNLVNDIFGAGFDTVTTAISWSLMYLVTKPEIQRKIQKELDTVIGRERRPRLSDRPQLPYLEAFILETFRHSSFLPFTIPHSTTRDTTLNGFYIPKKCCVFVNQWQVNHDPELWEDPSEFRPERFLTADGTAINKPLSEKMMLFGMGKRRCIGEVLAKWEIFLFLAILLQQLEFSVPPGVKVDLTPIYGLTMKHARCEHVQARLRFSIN
Cytochrome P450 2D6 (Homo sapiens), sequence (P10635 whole entry, looked up): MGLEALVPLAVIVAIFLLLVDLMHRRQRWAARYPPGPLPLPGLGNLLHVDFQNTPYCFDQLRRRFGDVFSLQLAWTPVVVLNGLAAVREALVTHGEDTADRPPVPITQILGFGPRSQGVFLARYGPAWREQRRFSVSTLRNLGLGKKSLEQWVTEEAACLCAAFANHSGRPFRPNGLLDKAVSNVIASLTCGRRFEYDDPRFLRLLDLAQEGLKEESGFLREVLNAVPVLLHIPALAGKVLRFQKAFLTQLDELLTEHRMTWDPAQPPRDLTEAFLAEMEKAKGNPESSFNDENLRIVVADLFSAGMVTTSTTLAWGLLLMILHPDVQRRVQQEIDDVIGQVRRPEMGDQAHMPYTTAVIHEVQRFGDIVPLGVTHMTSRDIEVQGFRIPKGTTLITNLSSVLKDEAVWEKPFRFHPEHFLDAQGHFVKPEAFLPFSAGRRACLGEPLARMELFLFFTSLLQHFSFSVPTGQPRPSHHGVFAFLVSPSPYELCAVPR
Cytochrome P450 2C9 (Homo sapiens), sequence (P11712 whole entry, looked up): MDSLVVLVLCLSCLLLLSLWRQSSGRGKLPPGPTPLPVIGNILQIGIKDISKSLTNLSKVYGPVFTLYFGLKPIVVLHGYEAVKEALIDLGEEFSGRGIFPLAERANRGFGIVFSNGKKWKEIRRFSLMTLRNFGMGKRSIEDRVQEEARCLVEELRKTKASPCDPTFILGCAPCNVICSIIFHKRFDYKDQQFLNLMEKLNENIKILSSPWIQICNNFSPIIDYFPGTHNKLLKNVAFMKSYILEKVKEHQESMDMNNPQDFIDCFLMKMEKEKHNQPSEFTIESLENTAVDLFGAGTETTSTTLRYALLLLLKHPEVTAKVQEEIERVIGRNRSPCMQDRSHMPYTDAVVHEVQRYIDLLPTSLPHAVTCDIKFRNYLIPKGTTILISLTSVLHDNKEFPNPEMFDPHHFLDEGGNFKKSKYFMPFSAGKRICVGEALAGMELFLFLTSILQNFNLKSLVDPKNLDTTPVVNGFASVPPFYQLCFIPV
Lysosomal acid glucosylceramidase (Homo sapiens), sequence (P04062 whole entry, looked up): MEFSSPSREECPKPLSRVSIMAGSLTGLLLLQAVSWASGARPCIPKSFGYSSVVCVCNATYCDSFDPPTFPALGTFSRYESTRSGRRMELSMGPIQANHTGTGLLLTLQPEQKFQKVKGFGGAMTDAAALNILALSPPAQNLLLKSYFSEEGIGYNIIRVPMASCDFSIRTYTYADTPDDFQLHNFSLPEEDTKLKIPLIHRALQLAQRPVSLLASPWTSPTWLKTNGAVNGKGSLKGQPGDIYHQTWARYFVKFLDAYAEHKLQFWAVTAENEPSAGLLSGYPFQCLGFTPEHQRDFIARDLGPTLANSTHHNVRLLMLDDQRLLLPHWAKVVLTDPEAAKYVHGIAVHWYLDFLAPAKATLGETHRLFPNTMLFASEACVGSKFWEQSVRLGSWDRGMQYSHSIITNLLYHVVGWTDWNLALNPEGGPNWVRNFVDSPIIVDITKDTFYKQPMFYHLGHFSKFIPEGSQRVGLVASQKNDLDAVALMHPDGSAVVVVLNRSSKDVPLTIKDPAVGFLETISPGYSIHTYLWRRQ
3',5'-cyclic-AMP phosphodiesterase 4B (Homo sapiens), sequence (Q07343 whole entry, looked up): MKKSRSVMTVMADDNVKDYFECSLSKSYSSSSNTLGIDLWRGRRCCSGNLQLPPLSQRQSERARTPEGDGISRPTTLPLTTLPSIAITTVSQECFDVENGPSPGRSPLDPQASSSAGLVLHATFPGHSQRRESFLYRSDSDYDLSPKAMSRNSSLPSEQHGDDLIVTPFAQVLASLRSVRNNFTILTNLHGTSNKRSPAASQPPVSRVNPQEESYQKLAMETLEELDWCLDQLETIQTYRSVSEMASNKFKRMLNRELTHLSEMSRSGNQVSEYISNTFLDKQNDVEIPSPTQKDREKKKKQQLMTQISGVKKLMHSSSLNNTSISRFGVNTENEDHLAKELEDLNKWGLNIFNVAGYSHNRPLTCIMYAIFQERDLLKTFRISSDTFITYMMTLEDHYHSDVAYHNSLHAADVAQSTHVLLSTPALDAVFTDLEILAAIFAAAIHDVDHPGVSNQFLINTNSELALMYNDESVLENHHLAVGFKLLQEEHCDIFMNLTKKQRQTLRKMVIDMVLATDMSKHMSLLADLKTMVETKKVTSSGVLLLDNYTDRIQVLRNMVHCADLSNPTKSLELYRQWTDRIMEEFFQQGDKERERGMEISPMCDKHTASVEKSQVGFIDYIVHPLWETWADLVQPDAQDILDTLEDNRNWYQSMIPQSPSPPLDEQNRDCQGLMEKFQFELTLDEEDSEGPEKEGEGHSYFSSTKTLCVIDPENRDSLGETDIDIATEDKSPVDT
Ubiquitin carboxyl-terminal hydrolase 1 (Homo sapiens), sequence (O94782 whole entry, looked up): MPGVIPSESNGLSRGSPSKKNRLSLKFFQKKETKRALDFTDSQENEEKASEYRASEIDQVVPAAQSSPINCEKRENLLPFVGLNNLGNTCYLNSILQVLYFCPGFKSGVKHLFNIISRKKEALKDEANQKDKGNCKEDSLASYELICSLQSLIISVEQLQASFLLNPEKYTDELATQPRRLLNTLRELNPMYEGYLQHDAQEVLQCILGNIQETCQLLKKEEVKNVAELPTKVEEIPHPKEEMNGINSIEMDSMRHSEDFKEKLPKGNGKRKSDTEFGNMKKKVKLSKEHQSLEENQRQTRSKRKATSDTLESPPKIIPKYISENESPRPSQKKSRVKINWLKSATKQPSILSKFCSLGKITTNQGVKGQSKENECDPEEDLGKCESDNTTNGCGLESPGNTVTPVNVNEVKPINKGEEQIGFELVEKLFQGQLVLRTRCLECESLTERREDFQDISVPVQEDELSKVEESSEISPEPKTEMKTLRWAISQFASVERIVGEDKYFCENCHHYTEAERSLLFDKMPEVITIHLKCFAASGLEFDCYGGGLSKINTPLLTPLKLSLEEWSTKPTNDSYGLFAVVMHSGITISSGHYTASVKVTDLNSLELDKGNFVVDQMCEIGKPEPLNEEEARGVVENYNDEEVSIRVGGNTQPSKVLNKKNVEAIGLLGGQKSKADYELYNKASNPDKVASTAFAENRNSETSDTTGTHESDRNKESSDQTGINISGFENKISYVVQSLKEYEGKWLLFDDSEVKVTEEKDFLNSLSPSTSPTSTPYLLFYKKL

Take `O=c1c(-c2ccccc2)nc2cnc(N3CCNCC3)nc2n1C1CC1`: the Potency is > 11.4 µM (inactive) in [1]; 3.98 µM (active) in test [3]; > 9.22 µM (inactive) in test [5]; > 46 µM (inactive) in test [6]; 0.158 µM (active) in test [9]; 3.16 µM (active) in test [11]. For the same compound, in test [14], the Potency is 39.8 µM (active). The values for the activity change, negative = inhibition in [2], in test [4] and in test [12] were 27.1% (inactive), 100% (inactive) and 5.31% (inactive), respectively. Further, the result in test [7] was inactive. For the same compound, the Potency result in test [8], in test [10] and in test [13] was “inactive” throughout. In addition, the max response stood at 32.7% in [12] (setting [22]) and 42.5% in [12] (setting [23]).

As for `COc1ccc(CNc2ncnc3ccc(-c4ccccc4CN(C)C)cc23)c(OC)c1`, the activity change, negative = inhibition in test [2] was 7.23% (inactive); in [12], 3.46% (inactive). Moreover, the Potency in test [3] is 31.6 µM (active); in test [5], > 46 µM (inactive); in test [6] it was > 46 µM (inactive); in test [16] it was 7.94 µM (active); in [17], 1.26 µM (active); in test [14], 7.94 µM (active). Further, the activity, negative = inhibition in test [15] was -15.7% (inactive). The result in [7], in test [18] and in test [19] was inactive. Also, the Potency result in test [10], in test [20] and in test [13] was “inactive” throughout. For the same compound, the max response is 4.91% in [12] (setting [22]), 8.13% in [12] (setting [23]) and 6.24% (inactive) in [21].
